This is a sample that favours compounds with a hit; in the whole collection about 4.8% have one here.
PfHsp90 yeast 2: growth inhibition of yeast expressing Plasmodium Hsp90; S. cerevisiae expressing PfHsp90, BacTiter-Glo ATP, 48 h; yeast lacking PDR1 and PDR3 efflux regulators; inhibition, % at 9.4 µM; 310,000 compounds, 0.32% hits; AID 504621;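 active means every replicate shows inhibition above about 80%, whatever the replicate mean, limit read from the data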;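 further: 0% = DMSO neutral controls and 100% = 20 µM radicicol positive controls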
NALP1 inh: NALP1 inhibition. S. cerevisiae NALP1/ASC/caspase-1 growth, X-gal OD620, 72 h. inhibition, % at 10 µM. 280,000 compounds, 0.61% hits; in the data active means inhibition mostly above about 24%, no sharp cut-off; inactive means mostly below about 32%
tim10-1 inh: tim10-1 yeast growth inhibition. S. cerevisiae tim10-1 ts strain growth, BacTiter-Glo, 24 h. 330,000 compounds, 2.2% hits. AID 463190. inhibition, % at 20 µM;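 active means inhibition of at least 40%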;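 further: mutant grown at 25 °C; 0% = DMSO wells with yeast and 100% = wells holding no yeast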
tim23-1 inh: tim23-1 yeast growth inhibition. S. cerevisiae tim23-1 growth, BacTiter-Glo luminescence, 24 h. inhibition, % at 20 µM. 330,000 compounds, 1.3% hits;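 active means growth inhibition of the mutant yeast at or above 50%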;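 further: temperature-sensitive mutant grown at 25 °C; plate controls were DMSO-treated mutant yeast for no effect and medium wells lacking yeast for full effect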
TIM10 inh: growth inhibitors of TIM10 yeast strain | S. cerevisiae TIM10 strain growth, BacTiter-Glo luminescence, 24 h | inhibition, % at 10 µM | 330,000 compounds, 1.4% hits | AID 463195;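 active means inhibition of 40% or more at the single tested concentration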;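 further: wild-type TIM10 isogenic control strain grown at permissive 25 °C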
SKKanGAS inh: SKKanGAS growth inhibition; S. pyogenes SKKanGAS, kanamycin growth, BacTiter-Glo, 6 h; inhibition, % at 7.5 µM; 300,000 compounds, 1.3% hits;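 active means mean replicate score, as percent of positive control median, at least 50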;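 further: strain carries kanamycin resistance gene driven by streptokinase promoter and grows in 40 µg/ml kanamycin; loss of luminescence reflects streptokinase promoter inhibition or plain growth inhibition; 0% = median of DMSO wells and 100% = positive control at its reference dose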
tim10-1 confirm: tim10-1 yeast growth inhibition, confirmed | S. cerevisiae tim10-1 ts strain growth, BacTiter-Glo, 24 h | 7,400 compounds, 56% hits | shares compounds with tim10-1 inh | inhibition, % at 20 µM | AID 463213;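 active means inhibition of yeast growth at or above a set limit in either of two repeat tests at 20 µM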;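 further: tim10-1 mutant grown at permissive 25 °C to find synthetic lethal compounds; 0% = DMSO yeast wells and 100% = medium wells without yeast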
TIM10 conf: TIM10 yeast growth inhibition, confirmed. AID 463215. 4,600 compounds, 63% hits. shares compounds with TIM10 inh. S. cerevisiae tim10 strain growth, BacTiter-Glo luminescence, 24 h. inhibition, % at 10 µM;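 active means inhibition of yeast growth at or above a set limit in either of two replicates at 10 µM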;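 further: this counterscreen used the strain with wild-type TIM10; 0% = yeast with DMSO and 100% = medium wells lacking yeast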
tim23-1 confirm: tim23-1 yeast growth inhibition, confirmed | shares compounds with tim23-1 inh | S. cerevisiae tim23-1 growth, BacTiter-Glo luminescence, 24 h | inhibition, % at 20 µM | 4,400 compounds, 83% hits;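 active means inhibition above about 39% in either of two replicate wells at 20 µM, limit read from the data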;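 further: temperature-sensitive tim23-1 mutant grown at 25 °C; 0% = DMSO wells with yeast and 100% = medium wells without yeast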
* hit, by the source's call; ? = inconclusive; . = not tested or not shown.

SMILES	PfHsp90 yeast 2	NALP1 inh	tim10-1 inh	tim23-1 inh	TIM10 inh	SKKanGAS inh	tim10-1 confirm	TIM10 conf	tim23-1 confirm
O=C(Nc1nc(-c2cccs2)c(C(=O)C(F)(F)F)s1)c1ccco1	2	3	56*	62*	56*	-7	73*	59*	79*
NC(=O)CSc1nnc(-c2ccccc2Br)n1-c1cccc(C(F)(F)F)c1	9	.	9	15	8	1	.	.	.
O=c1oc(-c2cccnc2)nc2ccccc12	-11	16	6	21	7	-1	.	.	.
O=C1/C(=C/c2cccc([N+](=O)[O-])c2)CCc2ccccc21	-21	43	42*	54*	39	3	59*	.	26
CCCn1nnc(NC(=O)Cc2ccccc2)n1	-11	14	11	16	2	-1	.	.	.
CCN1N=C(c2ccccc2)Cn2c1nc1ccccc12	-78	37	43*	52*	28	-6	44*	.	46*
O=C(NC(=S)Nc1ccc(N2CCOCC2)cc1)c1ccccc1	10	-1	28	-1	6	9	.	.	.
O=C1C(N2CCOCC2)=C(n2nnc3ccccc32)C(=O)c2ccccc21	38	10	64*	83*	78*	30	60*	69*	89*
O=S(=O)(Nc1ccc(-c2nc3ccccc3o2)cc1)c1ccccc1	-115	31	47*	61*	52*	8	40*	36*	53*
O=C(O)CCSc1ccc([N+](=O)[O-])cc1[N+](=O)[O-]	27	4	44*	51*	7	?	30*	.	53*
N/C(Cc1cccs1)=N\OC(=O)COc1ccc(Br)cc1Cl	13	2	58*	68*	38	22	59*	.	87*
Cc1nn(-c2ccccc2)c(Cl)c1/C=C1\SC(=S)NC1=O	-8	28	20	26	7	34	.	.	.
CC1CCN(C(=O)c2ccc3c(c2)NC(=O)/C(=C/c2ccccc2)S3)CC1	-17	4	42*	50*	-7	76*	1	.	47*
N/C(=N\OC(=O)c1ccccc1Cl)c1ccc(Cl)cc1	.	.	53*	81*	79*	8	37*	82*	72*
Cn1nc(Cc2cccc3ccccc23)c(C#N)c1N	-14	.	-3	8	-4	-2	.	.	.
Cc1ccc(-c2nc(CS(=O)CC(=O)NCc3ccccc3)c(C)o2)cc1 (stereo not given)	-13	-41	26	15	7	-7	.	.	.
CCOC(OCC)c1cn(Cc2ccc3c(c2)C(=O)c2ccccc2C3=O)nn1	.	12	44*	61*	37	-8	16	.	78*
Cc1cccc(-n2cc(-c3ccccc3)[nH]c2=S)c1	-7	6	46*	51*	20	-6	18	.	49*
CCOC(=O)CCNC(=O)N1CCCC(CNS(=O)(=O)Cc2ccccc2)C1 (stereo not given)	-17	2	0	13	9	11	.	.	.
CCCCC(=O)NC(c1ccc(N(CC)CC)cc1)c1ccc2cccnc2c1O (stereo not given)	72	6	-5	44	-71	44	.	.	.
Cc1ccc(C)c2sc(NC(=O)C3CC3)nc12	11	0	39	38	38	4	.	.	.
CCc1nnc(NC(=O)CSc2nc3cc4c(cc3cc2C)OCCO4)s1	20	-3	13	-19	-22	7	.	.	.
NC(=S)N/N=C/c1ccc(-c2cc(Cl)ccc2Cl)o1	-106	-1	44*	54*	45*	-2	18	39*	62*
Cc1ccc2c(c1)c1ccc3c(c1n2C)C(=O)C=CC3=O	?	.	63*	73*	63*	.	56*	94*	42*
Cc1ccc(C(=O)Nc2nc(=O)n(C(=O)c3ccccc3Cl)s2)cc1	-7	18	.	.	.	18	.	.	.
SMILES	PfHsp90 yeast 2	NALP1 inh	tim10-1 inh	tim23-1 inh	TIM10 inh	SKKanGAS inh	tim10-1 confirm	TIM10 conf	tim23-1 confirm
O=C(/C=C/c1ccc(Cl)c(Cl)c1)NCCCn1ccnc1	-2	-6	-10	-12	-14	-9	.	.	.
COc1ccc(NC(=O)/C(Cl)=C(/Cl)S(=O)Cc2ccccc2Cl)cn1 (stereo not given)	107*	8	42*	79*	55*	.	23	84*	21
COc1cc(/C=C/C(=O)c2c(O)ccc3c(C)cc(=O)oc23)ccc1O	-33	16	78*	73*	57*	33	72*	73*	82*
COc1ccccc1OCc1cc(C(=O)N2CCN(C)C(c3ccccc3)C2)no1 (stereo not given)	107*	0	52*	55*	29	-5	27	.	37
Nc1nc(SCc2ccc(Cl)cc2Cl)ns1	.	0	25	34	16	12	.	.	.
COc1ccc(CCNc2nc(-c3ccncc3)cs2)cc1OC	-19	.	9	9	9	-6	.	.	.
CCOC(=O)Cc1csc(NC(=O)/C=C/c2ccco2)n1	10	.	-8	0	5	-4	.	.	.
CCSC1=NCCN1C(=O)Cc1ccc(-c2ccccc2)cc1	.	18	77*	67*	76*	-1	76*	74*	36
O=C(N/N=C/c1c(O)ccc2ccccc12)c1ccc(CO)nc1	9	2	-24	40	-43	11	.	.	.
CCCCCOC(=O)Cc1c(O)c2ccccc2[nH]c1=O	-29	9	17	8	12	1	.	.	.
Cc1ccc(N2CCN(C(=O)c3cc(-c4ccc(F)cc4)[nH]c3C)CC2C)cc1 (stereo not given)	-55	12	52*	74*	32	25	51*	.	55*
Cc1ccccc1/C(N)=N/OC(=O)c1cccs1	27	27	61*	68*	70*	-3	50*	-11	48*
COc1ccc(/C=C2/C(=O)N(Cc3ccccc3)N=C2C)cc1	18	19	20	29	12	-9	.	.	.

Screening data: PubChem BioAssay, several laboratories
